# Measured values reported in the supplement of paper PMC8728848.
# The sample as a whole holds a higher share of the strongest signals than the screen did.
# B1: pilr alpha (protein)
# chain: MLYGVTQPKHLSASMGGSVEIPFSFYYPWELATAPDVRISWRRGHFHRQSFYSTRPPSIHKDYVNRLFLNWTEGQKSGFLRISNLQKQDQSVYFCRVELDTRSSGRQQWQSIEGTKLSIT
# Legend:
# Assay in all cases: glycan array binding signal (z-score within array); higher = stronger binding
# Settings in all cases: glycan notation: IUPAC condensed, linker removed
# [1] = molecular target: Fuc(a1-2)Gal(b1-4)GlcNAc(b1-2)Man(a1-3)[Fuc(a1-2)Gal(b1-4)GlcNAc(b1-2)Man(a1-6)]Man(b1-4)GlcNAc(b1-4)[Fuc(a1-6)]GlcNAc
# Procedure, shortened: (§1)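 Columns mapping to the same glycan were averaged after glycan names were converted to IUPAC-condensed notation. The data come from 3228 arrays in the Consortium for Functional Glycomics database, limited to those with an available protein sequence. Binding is reported as a within-array Z-score averaged across arrays of one protein sequence and across linkers.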
# [2] = molecular target: Fuc(a1-2)[GalNAc(a1-3)]Gal(b1-3)GlcNAc(b1-3)GalNAc
# Procedure, shortened: as §1
# [3] = molecular target: Fuc(a1-2)[GalNAc(a1-3)]Gal(b1-4)[Fuc(a1-3)]GlcNAc(b1-3)GalNAc
# Procedure, shortened: as §1
# [4] = molecular target: Fuc(a1-3)[Gal(b1-4)]GlcNAc(b1-2)Man(a1-3)[Fuc(a1-3)[Gal(b1-4)]GlcNAc(b1-2)Man(a1-6)]Man(b1-4)GlcNAc(b1-4)GlcNAc
# Procedure, shortened: as §1
# [5] = molecular target: Gal(a1-3)Gal(b1-3)GlcNAc
# Procedure, shortened: as §1
# [6] = molecular target: Gal(a1-3)Gal(b1-3)GlcNAc(b1-2)Man(a1-3)[Gal(a1-3)Gal(b1-3)GlcNAc(b1-2)Man(a1-6)]Man(b1-4)GlcNAc(b1-4)GlcNAc
# Procedure, shortened: as §1
# [7] = molecular target: Gal(a1-3)Gal(b1-4)[Fuc(a1-3)]GlcNAc(b1-2)Man(a1-3)[Gal(a1-3)Gal(b1-4)[Fuc(a1-3)]GlcNAc(b1-2)Man(a1-6)]Man(b1-4)GlcNAc(b1-4)GlcNAc
# Procedure, shortened: as §1
# [8] = molecular target: Gal(a1-3)GalNAc
# Procedure, shortened: as §1
# [9] = molecular target: Gal(a1-3)[Gal(a1-4)]Gal(b1-4)GlcNAc
# Procedure, shortened: as §1
# [10] = molecular target: Gal(a1-4)Gal(b1-4)Glc
# Procedure, shortened: as §1
# [11] = molecular target: Gal(a1-4)Gal(b1-4)GlcNAc(b1-3)Gal(b1-4)Glc
# Procedure, shortened: as §1
# [12] = molecular target: Gal(b1-3)GalNAc(b1-4)Gal(b1-4)Glc
# Procedure, shortened: as §1
# [13] = molecular target: Gal(b1-3)GlcNAc(b1-3)Gal(b1-3)GlcNAc
# Procedure, shortened: as §1
# [14] = molecular target: Gal(b1-3)GlcNAc(b1-3)Gal(b1-4)[Fuc(a1-3)]GlcNAc(b1-6)[Gal(b1-3)GlcNAc(b1-3)]Gal(b1-4)Glc
# Procedure, shortened: as §1
# [15] = molecular target: Gal(b1-3)GlcNAc6S
# Procedure, shortened: as §1
# [16] = molecular target: Gal(b1-3)[Fuc(a1-4)]GlcNAc(b1-6)GalNAc
# Procedure, shortened: as §1
# [17] = molecular target: Gal(b1-4)GlcNAc
# Procedure, shortened: as §1
# [18] = molecular target: Gal(b1-4)GlcNAc(b1-3)Gal(b1-4)GlcNAc(b1-3)Gal(b1-4)GlcNAc(b1-3)Gal(b1-4)GlcNAc(b1-2)[Gal(b1-4)GlcNAc(b1-3)Gal(b1-4)GlcNAc(b1-3)Gal(b1-4)GlcNAc(b1-3)Gal(b1-4)GlcNAc(b1-6)]Man(a1-6)[Gal(b1-4)GlcNAc(b1-3)Gal(b1-4)GlcNAc(b1-3)Gal(b1-4)GlcNAc(b1-3)Gal(b1-4)GlcNAc(b1-2)Man(a1-3)]Man(b1-4)GlcNAc(b1-4)[Fuc(a1-6)]GlcNAc
# Procedure, shortened: as §1
# [19] = molecular target: GalNAc(a1-3)Gal
# Procedure, shortened: as §1
# [20] = molecular target: GalNAc(b1-3)Gal(a1-4)Gal(b1-4)GlcNAc
# Procedure, shortened: as §1
# [21] = molecular target: GalNAc(b1-3)Gal(a1-6)Gal(b1-4)Glc
# Procedure, shortened: as §1
# [22] = molecular target: GalNAc(b1-4)GlcNAc
# Procedure, shortened: as §1
# [23] = molecular target: GalNAc(b1-6)GalNAc
# Procedure, shortened: as §1
# [24] = molecular target: Glc(a1-6)Glc(a1-6)Glc
# Procedure, shortened: as §1
# [25] = molecular target: GlcNAc(a1-4)Gal(b1-4)GlcNAc(b1-3)Gal(b1-4)[Fuc(a1-3)]GlcNAc(b1-3)Gal(b1-4)[Fuc(a1-3)]GlcNAc
# Procedure, shortened: as §1
# [26] = molecular target: GlcNAc(b1-3)Gal(b1-4)GlcNAc
# Procedure, shortened: as §1
# [27] = molecular target: GlcNAc(b1-3)Gal(b1-4)GlcNAc(b1-2)Man(a1-3)[GlcNAc(b1-3)Gal(b1-4)GlcNAc(b1-2)Man(a1-6)]Man(b1-4)GlcNAc(b1-4)GlcNAc
# Procedure, shortened: as §1
# [28] = molecular target: GlcNAc(b1-3)Gal(b1-4)GlcNAc(b1-2)[GlcNAc(b1-3)Gal(b1-4)GlcNAc(b1-6)]Man(a1-6)[GlcNAc(b1-3)Gal(b1-4)GlcNAc(b1-2)Man(a1-3)]Man(b1-4)GlcNAc(b1-4)GlcNAc
# Procedure, shortened: as §1
# [29] = molecular target: GlcNAc(b1-3)Gal(b1-4)GlcNAc(b1-3)Gal(b1-4)GlcNAc(b1-2)Man(a1-3)[GlcNAc(b1-3)Gal(b1-4)GlcNAc(b1-3)Gal(b1-4)GlcNAc(b1-2)Man(a1-6)]Man(b1-4)GlcNAc(b1-4)GlcNAc
# Procedure, shortened: as §1
# [30] = molecular target: Man(a1-2)Man(a1-6)[Man(a1-3)]Man(a1-6)[Man(a1-2)Man(a1-2)Man(a1-3)]Man(b1-4)GlcNAc(b1-4)GlcNAc
# Procedure, shortened: as §1
# [31] = molecular target: Neu5Ac(a2-3)Gal(b1-3)GalNAc
# Procedure, shortened: as §1
# [32] = molecular target: Neu5Ac(a2-3)Gal(b1-3)GalNAc(b1-4)[Neu5Ac(a2-8)Neu5Ac(a2-3)]Gal(b1-4)Glc
# Procedure, shortened: as §1
# [33] = molecular target: Neu5Ac(a2-3)Gal(b1-4)GlcNAc(b1-3)Gal(b1-4)GlcNAc(b1-3)Gal(b1-4)GlcNAc
# Procedure, shortened: as §1
# [34] = molecular target: Neu5Ac(a2-3)Gal(b1-4)GlcNAc(b1-6)[Gal(b1-3)]GalNAc
# Procedure, shortened: as §1
# [35] = molecular target: Neu5Ac(a2-3)Gal6S(b1-4)GlcNAc
# Procedure, shortened: as §1
# [36] = molecular target: Neu5Ac(a2-3)[GalNAc(b1-4)]Gal(b1-4)GlcNAc
# Procedure, shortened: as §1
# [37] = molecular target: Neu5Ac(a2-3)[GalNAc(b1-4)]Gal(b1-4)GlcNAc(b1-3)GalNAc
# Procedure, shortened: as §1
# [38] = molecular target: Neu5Ac(a2-6)Gal(b1-4)GlcNAc(b1-2)[Neu5Ac(a2-6)Gal(b1-4)GlcNAc(b1-6)]Man(a1-6)[Neu5Ac(a2-6)Gal(b1-4)GlcNAc(b1-2)Man(a1-3)][GlcNAc(b1-4)]Man(b1-4)GlcNAc(b1-4)GlcNAc
# Procedure, shortened: as §1
# [39] = molecular target: Neu5Ac(a2-6)Gal(b1-4)GlcNAc(b1-3)Gal(b1-4)GlcNAc(b1-3)Gal(b1-4)GlcNAc(b1-2)Man(a1-3)[Neu5Ac(a2-6)Gal(b1-4)GlcNAc(b1-3)Gal(b1-4)GlcNAc(b1-3)Gal(b1-4)GlcNAc(b1-2)Man(a1-6)]GalNAc
# Procedure, shortened: as §1
# [40] = molecular target: Neu5Ac(a2-6)GalNAc
# Procedure, shortened: as §1
# [41] = molecular target: Neu5Ac(a2-6)GalNAc(b1-4)GlcNAc
# Procedure, shortened: as §1
# [42] = molecular target: Neu5Ac(a2-8)Neu5Ac(a2-3)[Gal(b1-3)GalNAc(b1-4)]Gal(b1-4)Glc
# Procedure, shortened: as §1
# [43] = molecular target: Neu5Ac(b2-6)Gal(b1-4)GlcNAc
# Procedure, shortened: as §1
# [44] = molecular target: Neu5Gc(a2-6)GalNAc
# Procedure, shortened: as §1
binder,measurement,setting,value
B1,glycan array binding signal (z-score),[1],0.117
same,glycan array binding signal (z-score),[2],-0.147
same,glycan array binding signal (z-score),[3],6.68
same,glycan array binding signal (z-score),[4],-1.03
same,glycan array binding signal (z-score),[5],0.373
same,glycan array binding signal (z-score),[6],-0.319
same,glycan array binding signal (z-score),[7],-0.503
same,glycan array binding signal (z-score),[8],2.27
same,glycan array binding signal (z-score),[9],7.86
same,glycan array binding signal (z-score),[10],1.77
same,glycan array binding signal (z-score),[11],-0.604
same,glycan array binding signal (z-score),[12],2.46
same,glycan array binding signal (z-score),[13],-0.764
same,glycan array binding signal (z-score),[14],0.008
same,glycan array binding signal (z-score),[15],-0.425
same,glycan array binding signal (z-score),[16],-0.479
same,glycan array binding signal (z-score),[17],-0.271
same,glycan array binding signal (z-score),[18],2.72
same,glycan array binding signal (z-score),[19],0.654
same,glycan array binding signal (z-score),[20],2.72
same,glycan array binding signal (z-score),[21],-0.342
same,glycan array binding signal (z-score),[22],8.03
same,glycan array binding signal (z-score),[23],0.632
same,glycan array binding signal (z-score),[24],-0.27
same,glycan array binding signal (z-score),[25],0.876
same,glycan array binding signal (z-score),[26],-0.07
same,glycan array binding signal (z-score),[27],0.049
same,glycan array binding signal (z-score),[28],1.61
same,glycan array binding signal (z-score),[29],1.68
same,glycan array binding signal (z-score),[30],-0.021
same,glycan array binding signal (z-score),[31],-0.231
same,glycan array binding signal (z-score),[32],-0.149
same,glycan array binding signal (z-score),[33],-0.173
same,glycan array binding signal (z-score),[34],-0.533
same,glycan array binding signal (z-score),[35],-0.007
same,glycan array binding signal (z-score),[36],-0.65
same,glycan array binding signal (z-score),[37],0.118
same,glycan array binding signal (z-score),[38],0.09
same,glycan array binding signal (z-score),[39],1.89
same,glycan array binding signal (z-score),[40],-0.546
same,glycan array binding signal (z-score),[41],-0.492
same,glycan array binding signal (z-score),[42],-0.167
same,glycan array binding signal (z-score),[43],-0.768
same,glycan array binding signal (z-score),[44],-0.353
